Laboratory results taken from PubChem BioAssay (EPA / NIEHS).
Records with an inconclusive call do not appear. Calls of active or inactive are those of the source. The calls were made as follows, unless noted: active = hit-call score of the fitted dose curve at least 0.9, where 1 is the maximum; inactive = score below 0.9.

Assays:
[1] = target: Retinoic acid receptor RXR-alpha (Homo sapiens) (UniProt P19793); assay: ATG_RXRa_TRANS: Attagene TRANS-FACTORIAL HepG2 Assay for human Retinoid X Receptor alpha (RXRa) (AID 2283012; active = hit-call score of the fitted dose curve at least 0.9, where 1 is the maximum)
Summary of the method: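 Measures exogenous chimeric NR-GAL4 activity in transfected HepG2 liver cells after 24 h of dosing. Induced reporter mRNA was detected by RT-PCR with capillary electrophoresis, and gain of signal was analysed against DMSO.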

[2] = read-out: E-selectin (Homo sapiens) (UniProt P16581); assay: BSK_3C_Eselectin: BioMAP Diversity Plus: 3C Assay for Eselectin Biomarker Activity (AID 2283015); conditions: primary human endothelial cells (HUVEC); actives raise or lower the signal;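 also: cell surface E-selectin protein quantified by ELISA 24 h after dosing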
Summary of the method: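 Endpoint derived by bidirectional fitting against DMSO vehicle; signal is ELISA-detected E-selectin from primary HUVEC at 24 h post-dosing, with parallel SRB staining (0.1% SRB, 560 nm) flagging cytotoxicity.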

[3] = read-out: Interleukin-1 alpha (IL1a), IL1A (gene 3552); assay: BSK_BE3C_IL1a: BioMAP Diversity Plus: BE3C Assay for Interleukin-1 alpha (IL1a) Biomarker Activity (AID 2283016); conditions: primary human bronchial epithelial cells; actives raise or lower the signal
Summary of the method: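 Signal from IL-1a ELISA, taken 24 h after chemical dosing of human bronchial epithelial cells, is compared with DMSO as baseline using bidirectional curve fitting.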

[4] = read-out: Monocyte Chemoattractant Protein-1 (MCP1), CCL2 (gene 6347); assay: BSK_3C_MCP1: BioMAP Diversity Plus: 3C Assay for Monocyte Chemoattractant Protein-1 (MCP1) Biomarker Activity (AID 2283017); conditions: primary human endothelial cells (HUVEC); actives raise or lower the signal
Summary of the method: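 Using human vascular primary endothelium, researchers measured MCP-1 by ELISA 24 h after treatment, with DMSO serving as negative control for bidirectional fitting.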

[5] = read-out: Monocyte Chemoattractant Protein-1 (MCP1), CCL2 (gene 6347); assay: BSK_4H_MCP1: BioMAP Diversity Plus: 4H Assay for Monocyte Chemoattractant Protein-1 (MCP1) Biomarker Activity (AID 2283018); conditions: primary human endothelial cells (HUVEC); actives raise or lower the signal
Summary of the method: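 Endothelial cells from umbilical vein were treated with test chemical, then after 24 h MCP-1 levels were quantified by ELISA; endpoint values came from bidirectional fitting with DMSO as baseline of activity.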

[6] = read-out: Human Leukocyte Antigen - DR isotype (HLADR), HLA-DRA (gene 3122); assay: BSK_3C_HLADR: BioMAP Diversity Plus: 3C Assay for Human Leukocyte Antigen - DR isotype (HLADR) Biomarker Activity (AID 2283019); conditions: primary human endothelial cells (HUVEC); actives raise or lower the signal;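 also: ELISA of cell-surface HLA-DR on HUVEC 24 h after dosing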
Summary of the method: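 Compound added to primary HUVEC cultures, 24 h incubation, then HLA-DR determined by ELISA; endpoint derived by bidirectional fitting relative to DMSO negative control.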

[7] = read-out: Interleukin-8 (IL8), CXCL8 (gene 3576); assay: BSK_3C_IL8: BioMAP Diversity Plus: 3C Assay for Interleukin-8 (IL8) Biomarker Activity (AID 2283020); conditions: primary human endothelial cells (HUVEC); actives raise or lower the signal
Summary of the method: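 Endothelial primary cells of human umbilical vein origin are dosed with chemical; after 24 h the IL-8 biomarker is measured by ELISA, and concentration–response is fitted in both directions versus DMSO.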

[8] = read-out: Monokine induced gamma interferon (MIG), CXCL9 (gene 4283); assay: BSK_3C_MIG: BioMAP Diversity Plus: 3C Assay for Monokine induced gamma interferon (MIG) Biomarker Activity (AID 2283021); conditions: primary human endothelial cells (HUVEC); actives raise or lower the signal
Summary of the method: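 Endothelial primary cells (human umbilical vein) are dosed with test chemical in the 3C system. MIG levels are measured by ELISA at 24 h and fitted in both directions relative to DMSO.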

[9] = target: human Vitamin D Receptor (VDR), VDR (gene 7421) (UniProt P11473); assay: ATG_VDR_TRANS: Attagene TRANS-FACTORIAL HepG2 Assay for human Vitamin D Receptor (VDR) (AID 2283022; active = hit-call score of the fitted dose curve at least 0.9, where 1 is the maximum)
Summary of the method: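 Multiplexed TRANS reporter in HepG2; 24 h treatment; reporter mRNA by RT-PCR plus capillary electrophoresis; upregulation scored relative to DMSO.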

[10] = BSK_3C_SRB: Viability Assessment in the BioMAP Diversity Plus: 3C Assay (AID 2283023); conditions: primary human endothelial cells (HUVEC);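 also: fitted both ways against DMSO so a hit may be signal rise or drop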
Summary of the method: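 Overt cytotoxicity is gauged in parallel confluent HUVEC cultures by SRB total-protein staining at the time of biomarker measurement, 24 h after dosing. Gain or loss of signal is fitted versus DMSO.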

[11] = read-out: Matrix Metallopeptidase 1 (MMP1), MMP1 (gene 4312); assay: BSK_BE3C_MMP1: BioMAP Diversity Plus: BE3C Assay for Matrix Metallopeptidase 1 (MMP1) Biomarker Activity (AID 2283024); conditions: primary human bronchial epithelial cells; actives raise or lower the signal
Summary of the method: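 MMP1 signal, measured by ELISA after a 24 h chemical exposure of human primary bronchial epithelial cells, is analysed with bidirectional fitting using DMSO as negative control.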

[12] = BSK_3C_Vis: BioMAP Diversity Plus: 3C Assay for Morphology Visualization (AID 2283025); conditions: primary human endothelial cells (HUVEC);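 also: fitted both ways so gain or loss versus DMSO counts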
Summary of the method: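 Morphology read by light microscopy serves as a background control for the multiplexed 3C assay in human umbilical vein endothelial cells, taken 24 h after dosing, with DMSO as the negative control and bidirectional curve fitting.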

[13] = read-out: Pselectin, SELP (gene 6403); assay: BSK_4H_Pselectin: BioMAP Diversity Plus: 4H Assay for Pselectin Biomarker Activity (AID 2283026); conditions: primary human endothelial cells (HUVEC); actives raise or lower the signal
Summary of the method: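 Endothelial primary cells (human umbilical vein) are dosed, incubated 24 h, and assayed for surface P-selectin by ELISA; responses in either direction are fitted relative to the DMSO negative control.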

[14] = BSK_4H_SRB: Viability Assessment in the BioMAP Diversity Plus: 4H Assay (AID 2283027); conditions: primary human endothelial cells (HUVEC);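 also: cells exposed to compound for 24 h before staining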
Summary of the method: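 HUVEC, 24 h post-dose; 10% TCA fix, 0.1% SRB stain, A560 nm. Total protein = overt cytotoxicity, parallel to biomarker read. Bidirectional fit vs DMSO baseline.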

[15] = BSK_BE3C_SRB: Viability Assessment in the BioMAP Diversity Plus: BE3C Assay (AID 2283028); conditions: primary human bronchial epithelial cells
Summary of the method: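 SRB total-protein staining (0.1%, after TCA fixation) of chemically dosed human bronchial epithelial primary cells at 24 h; DMSO serves as the negative control for bidirectional curve fitting.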

[16] = read-out: Thrombomodulin, THBD (gene 7056); assay: BSK_3C_Thrombomodulin: BioMAP Diversity Plus: 3C Assay for Thrombomodulin Biomarker Activity (AID 2283029); conditions: primary human endothelial cells (HUVEC); actives raise or lower the signal
Summary of the method: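 Endothelial cells from umbilical vein are dosed with test chemical and incubated 24 h. Thrombomodulin is then quantified by ELISA, with DMSO serving as negative control and activity baseline.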

[17] = read-out: Urokinase-type plasminogen activator receptor (uPAR), PLAUR (gene 5329); assay: BSK_4H_uPAR: BioMAP Diversity Plus: 4H Assay for Urokinase-type plasminogen activator receptor (uPAR) Biomarker Activity (AID 2283030); conditions: primary human endothelial cells (HUVEC); actives raise or lower the signal
Summary of the method: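 Endpoint derived via bidirectional curve fitting against DMSO baseline; readout was ELISA detection of uPAR on umbilical vein endothelial cells at 24 h post-treatment, with SRB-stained parallel cultures assessing cytotoxicity.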

[18] = read-out: Vascular endothelial growth factor receptor 2 (Homo sapiens) (UniProt P35968); assay: BSK_4H_VEGFRII: BioMAP Diversity Plus: 4H Assay for Vascular endothelial growth factor receptor 2 (VEGFR2) Biomarker Activity (AID 2283031); conditions: primary human endothelial cells (HUVEC); actives raise or lower the signal
Summary of the method: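 In this multiplexed HUVEC system, biomarker ELISA was performed after 24 h chemical exposure. Parallel SRB staining (TCA fixation, 560 nm) tracked cytotoxicity; DMSO served as baseline.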

[19] = target: human Thyroid Receptor alpha (THRa1), THRA (gene 7067) (UniProt P10827); assay: ATG_THRa1_TRANS: Attagene TRANS-FACTORIAL HepG2 Assay for human Thyroid Receptor alpha (THRa1) (AID 2283014; active = hit-call score of the fitted dose curve at least 0.9, where 1 is the maximum)
Summary of the method: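 Measured here is mRNA from a GAL4-UAS reporter in transfected HepG2 cells carrying a Gal4-fused receptor, 24 h post-dose. DMSO served as negative control and baseline.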

[20] = target: human Retinoid X Receptor beta (RXRb), RXRB (gene 6257) (UniProt P28702); assay: ATG_RXRb_TRANS: Attagene TRANS-FACTORIAL HepG2 Assay for human Retinoid X Receptor beta (RXRb) (AID 2283013; active = hit-call score of the fitted dose curve at least 0.9, where 1 is the maximum)
Summary of the method: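 Chimeric receptor-Gal4 activity was assessed in transiently transfected human HepG2 cells after 24 h exposure. Transcripts from GAL4-UAS reporters were quantified by fluorescent RT-PCR and capillary electrophoresis, with DMSO as negative control and baseline.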

Sequence of human Retinoid X Receptor beta (RXRb), RXRB (gene 6257) (P28702 whole entry, looked up, the tested form may be a part): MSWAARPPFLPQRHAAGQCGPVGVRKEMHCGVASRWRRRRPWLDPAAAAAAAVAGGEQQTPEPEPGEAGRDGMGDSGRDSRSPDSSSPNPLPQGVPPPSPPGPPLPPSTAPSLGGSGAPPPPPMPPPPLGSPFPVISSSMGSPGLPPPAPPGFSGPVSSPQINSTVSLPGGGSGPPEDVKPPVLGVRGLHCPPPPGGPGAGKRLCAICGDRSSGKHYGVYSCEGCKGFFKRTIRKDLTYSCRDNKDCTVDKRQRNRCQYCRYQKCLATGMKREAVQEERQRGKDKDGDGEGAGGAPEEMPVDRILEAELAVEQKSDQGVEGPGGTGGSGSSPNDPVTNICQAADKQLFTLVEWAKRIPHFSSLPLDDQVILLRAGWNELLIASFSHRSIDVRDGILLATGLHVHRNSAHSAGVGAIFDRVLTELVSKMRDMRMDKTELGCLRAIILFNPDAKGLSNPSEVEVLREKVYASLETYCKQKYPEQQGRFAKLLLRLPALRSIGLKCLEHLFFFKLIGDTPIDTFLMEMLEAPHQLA
Sequence of E-selectin (Homo sapiens) (P16581 whole entry, looked up): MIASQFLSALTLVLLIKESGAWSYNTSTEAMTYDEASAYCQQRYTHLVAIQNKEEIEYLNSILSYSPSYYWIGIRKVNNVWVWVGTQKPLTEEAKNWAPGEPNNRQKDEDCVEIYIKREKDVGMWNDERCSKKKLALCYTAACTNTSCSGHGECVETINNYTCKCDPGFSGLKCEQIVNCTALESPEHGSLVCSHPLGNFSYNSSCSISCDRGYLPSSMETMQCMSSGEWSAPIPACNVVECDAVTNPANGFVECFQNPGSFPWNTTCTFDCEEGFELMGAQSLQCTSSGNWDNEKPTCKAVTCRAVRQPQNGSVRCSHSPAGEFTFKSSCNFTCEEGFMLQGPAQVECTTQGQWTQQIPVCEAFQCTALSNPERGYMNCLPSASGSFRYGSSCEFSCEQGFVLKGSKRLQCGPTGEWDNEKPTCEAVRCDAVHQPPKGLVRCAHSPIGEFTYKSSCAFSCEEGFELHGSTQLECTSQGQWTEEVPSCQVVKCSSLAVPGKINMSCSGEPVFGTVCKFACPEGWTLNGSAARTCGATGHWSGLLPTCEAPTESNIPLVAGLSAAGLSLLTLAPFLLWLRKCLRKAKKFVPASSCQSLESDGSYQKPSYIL
Sequence of Retinoic acid receptor RXR-alpha (Homo sapiens) (P19793 whole entry, looked up, the tested form may be a part): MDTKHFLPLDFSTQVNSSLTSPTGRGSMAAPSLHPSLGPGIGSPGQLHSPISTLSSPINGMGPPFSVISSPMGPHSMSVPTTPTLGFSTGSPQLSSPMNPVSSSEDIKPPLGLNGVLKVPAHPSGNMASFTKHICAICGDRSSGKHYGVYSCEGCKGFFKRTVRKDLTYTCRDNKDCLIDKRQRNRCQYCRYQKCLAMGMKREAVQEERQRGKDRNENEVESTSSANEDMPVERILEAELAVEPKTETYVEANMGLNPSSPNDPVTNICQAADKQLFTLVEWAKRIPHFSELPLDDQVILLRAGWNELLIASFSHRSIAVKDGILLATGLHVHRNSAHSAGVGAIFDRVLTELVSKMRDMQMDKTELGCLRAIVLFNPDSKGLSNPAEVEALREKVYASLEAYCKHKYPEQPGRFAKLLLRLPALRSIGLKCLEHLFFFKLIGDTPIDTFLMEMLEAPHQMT
Sequence of human Vitamin D Receptor (VDR), VDR (gene 7421) (P11473 whole entry, looked up): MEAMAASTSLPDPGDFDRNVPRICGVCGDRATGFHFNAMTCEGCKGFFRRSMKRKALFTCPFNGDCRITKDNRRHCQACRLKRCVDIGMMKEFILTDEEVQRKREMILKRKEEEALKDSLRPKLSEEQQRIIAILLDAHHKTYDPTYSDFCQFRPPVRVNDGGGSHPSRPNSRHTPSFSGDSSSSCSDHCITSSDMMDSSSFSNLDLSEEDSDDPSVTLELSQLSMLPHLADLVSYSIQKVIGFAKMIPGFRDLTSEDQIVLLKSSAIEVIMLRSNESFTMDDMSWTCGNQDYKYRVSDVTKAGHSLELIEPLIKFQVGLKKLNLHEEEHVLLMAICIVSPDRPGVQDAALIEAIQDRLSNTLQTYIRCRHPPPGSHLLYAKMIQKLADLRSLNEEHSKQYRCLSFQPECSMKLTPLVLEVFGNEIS
Sequence of human Thyroid Receptor alpha (THRa1), THRA (gene 7067) (P10827 whole entry, looked up, the tested form may be a part): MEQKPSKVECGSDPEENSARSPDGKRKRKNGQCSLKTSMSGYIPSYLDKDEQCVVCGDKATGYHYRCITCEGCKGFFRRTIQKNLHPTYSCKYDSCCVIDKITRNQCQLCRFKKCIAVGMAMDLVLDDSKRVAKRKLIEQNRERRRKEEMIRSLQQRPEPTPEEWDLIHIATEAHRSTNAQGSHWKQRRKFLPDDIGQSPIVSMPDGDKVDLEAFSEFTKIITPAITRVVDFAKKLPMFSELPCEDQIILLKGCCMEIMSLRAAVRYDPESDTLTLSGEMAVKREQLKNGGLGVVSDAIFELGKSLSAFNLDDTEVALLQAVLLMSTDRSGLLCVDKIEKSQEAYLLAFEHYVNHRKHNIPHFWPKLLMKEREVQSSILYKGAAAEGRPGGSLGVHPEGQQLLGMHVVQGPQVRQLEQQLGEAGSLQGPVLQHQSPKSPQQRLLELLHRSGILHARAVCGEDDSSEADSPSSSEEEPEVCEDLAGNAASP

O=C(NO)c1ccccc1
outcome [1]: inactive | outcome [2]: inactive | outcome [3]: inactive | outcome [4]: inactive | outcome [5]: inactive | outcome [6]: inactive | outcome [7]: inactive | outcome [8]: inactive | outcome [9]: inactive | outcome [10]: inactive | outcome [11]: inactive | outcome [12]: inactive | outcome [13]: inactive | outcome [14]: inactive | outcome [15]: inactive | outcome [16]: inactive | outcome [17]: inactive | outcome [18]: inactive

O=C(OC(=O)C(F)(F)C(F)(F)F)C(F)(F)C(F)(F)F
outcome [1]: inactive | outcome [19]: inactive | outcome [9]: inactive

Cn1sccc1=O
outcome [1]: inactive | outcome [19]: inactive | outcome [9]: inactive

NNC(=O)CCCCC(=O)NN
outcome [1]: inactive | outcome [19]: inactive | outcome [9]: inactive

CCCCCCCCCC=CCC1CC(=O)OC1=O (stereo not drawn)
outcome [20]: inactive | outcome [9]: inactive

CCc1cccc(CC)c1NC(=O)C(=O)O
outcome [19]: inactive | outcome [9]: inactive

O=C1c2ccccc2C(=O)c2c(O)c(O)cc(O)c21
outcome [20]: inactive | AC50 [19]: 21.4 µM (active) | outcome [9]: inactive

NC(C(F)(F)F)C(F)(F)F
outcome [19]: inactive | outcome [9]: inactive

Nc1ccc(O)c(C(=O)O)c1
outcome [20]: inactive | outcome [9]: inactive

FC1(F)C=CC(F)(F)C1(F)F
outcome [19]: inactive

COc1ccccc1NC(=O)c1cc2ccccc2cc1O
AC50 [19]: 21.7 µM (active)

CCCCCCCC(OC)OC
outcome [9]: inactive

Cc1cncc(C)c1
outcome [20]: inactive | outcome [9]: inactive

CCOCCOCC
outcome [19]: inactive | outcome [9]: inactive

COC(=O)CC(C(C)=O)C(=O)OC (stereo not drawn)
outcome [19]: inactive | outcome [9]: inactive

COCN(COC)c1nc(N(COC)COC)nc(N(COC)COC)n1
outcome [20]: inactive | outcome [2]: inactive | outcome [3]: inactive | outcome [4]: inactive | outcome [5]: inactive | outcome [6]: inactive | outcome [7]: inactive | outcome [8]: inactive | outcome [9]: inactive | outcome [10]: inactive | outcome [11]: inactive | outcome [12]: inactive | outcome [13]: inactive | outcome [14]: inactive | outcome [15]: inactive | outcome [16]: inactive | outcome [17]: inactive | outcome [18]: inactive

OCC1CCC(CO)CC1 (stereo not drawn)
outcome [9]: inactive

O=C1OC(=O)c2cc(-c3ccc4c(c3)C(=O)OC4=O)ccc21
outcome [19]: inactive

O=C(c1ccccc1)c1ccccc1
outcome [2]: inactive | outcome [3]: inactive | outcome [4]: inactive | outcome [5]: inactive | outcome [6]: inactive | outcome [7]: inactive | outcome [8]: inactive | outcome [9]: inactive | outcome [10]: inactive | outcome [11]: inactive | outcome [12]: inactive | outcome [13]: inactive | outcome [15]: inactive | outcome [16]: inactive | outcome [17]: inactive | outcome [18]: inactive
